Assay outcomes: PubChem, The Scripps Research Institute Molecular Screening Center
The list is not random: actives were taken first. Their share in the collection is about 3.5%.
GPR151 ag: human GPR151 activation. activation, % at 11.2 µM. AID 1508602. actives 1% (n = 650,000). PathHunter beta-arrestin GPR151 cells, luminescence; in the data active = activation above about 4.9%
FBW7 act: activators of human E3 ligase FBW7; actives 0.13% (n = 650,000); normalized activity (activation), % at 26.1 µM; AID 1259310; Q969H0; AlphaScreen FBW7–phospho-cyclin E peptide binding, activator screen; in the data active = normalized activity above about 1.9%;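 note: purified mutant Fbw7 with reduced substrate affinity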
TEAD-YAP block: TEAD-YAP interaction inhibition; actives 1.4% (n = 640,000); inhibition, % at 9.12 µM; HEK-TIYL cells, TEAD-Gal4/YAP UAS-luciferase luminescence; in the data active = inhibition above about 32%
MITF inh: blocks human microphthalmia-associated transcription factor; O75030; AlphaScreen MITF homodimerization, bead proximity signal; inhibition, % at 2.6 µM; actives 0.91% (n = 650,000); AID 1259374; in the data active = inhibition above about 50%
GPR151 conf act: confirmation of human GPR151 activators. GPR151 PathHunter beta-arrestin cells, luminescence, 90 min; % of EA-reagent control over plate median. activation, % at 11.2 µM. 6,700 tested, under 10 active. shares compounds with GPR151 ag;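 active = mean percent activation across replicates above the confirmation screen cutoff of 4.91%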
GPR119 counter: activates human GPR119 in a GPR151 counter-screen; shares compounds with GPR151 ag; GPR119 PathHunter beta-arrestin cells, luminescence, 90 min; 0 = compound-well median, 100 = enzyme-acceptor control; activation, % at 11.2 µM; actives 0.3% (n = 6,700); AID 1508611;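 active = mean percent activation in the counterscreen above 29.09%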;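 note: counterscreen on off-target GPR119 to flag nonselective hits from the GPR151 activator screen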
Target sequence (Q8TDV5 whole entry, looked up): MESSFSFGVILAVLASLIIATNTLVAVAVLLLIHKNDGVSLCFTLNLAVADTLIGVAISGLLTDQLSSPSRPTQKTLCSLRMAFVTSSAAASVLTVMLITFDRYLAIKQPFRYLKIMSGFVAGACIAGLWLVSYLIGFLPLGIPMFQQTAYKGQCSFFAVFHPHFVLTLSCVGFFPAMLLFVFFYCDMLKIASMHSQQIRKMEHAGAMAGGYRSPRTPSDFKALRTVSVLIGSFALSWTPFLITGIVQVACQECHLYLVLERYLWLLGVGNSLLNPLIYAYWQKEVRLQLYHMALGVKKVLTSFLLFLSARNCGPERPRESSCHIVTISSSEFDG
Hits are given with their value; i = inactive; nt = no result shown; ! = a repeat was not active.

SMILES | GPR151 ag | FBW7 act | TEAD-YAP block | MITF inh | GPR151 conf act | GPR119 counter
C=CCN(C(=O)Cn1nnc2ccccc21)C(C(=O)NCCOC)c1ccccc1C (stereo not given) | i | i | i | i | nt | nt
CCOC(=O)C(=CNc1cc(C)nn1-c1ccccc1)C(=O)OCC | 6.6 | i | i | i | i | i
O=C(NCC(c1cccnc1)N1CCOCC1)c1ccccc1F (stereo not given) | i | i | i | i | nt | nt
O=C1Cc2ccccc2N1c1ccccc1 | 9.9 | i | i | i | i | i
COc1ccccc1C(=O)Nc1nnc(-c2ccc(Cl)cc2)o1 | 5.5 | i | i | i | i | i
C/C(=N/NC(=O)Cc1cccn1C)c1ccc([N+](=O)[O-])cc1 | i | i | i | i | nt | nt
Cc1ccc(N2CC(=O)Nc3ccccc3S2(=O)=O)cc1 | i | i | i | i | nt | nt
O=C(NCc1ccccn1)c1cc2c(ccc3ccccc32)oc1=O | 12 | i | i | i | i | i
CCC(=O)NCCSc1ncc(-c2ccccc2)[nH]1 | 5.2 | i | i | i | i | i
Cc1ccc(-c2cnc3c(Nc4ccc(O)cc4)nccn23)cc1 | i | i | i | i | nt | nt
C=Cc1ccc(Cn2c(C)c(CNCCC3=CCCCC3)c(C(=O)O)c2C)cc1 | 6.3 | i | i | i | i | i
O=c1cc(N2CCOCC2)oc2c(-c3ccccc3)cccc12 | 5.4! | i | i | i | i | i
Cc1ccc(NC(=O)COc2ccc(N3CC(C(N)=O)CC3=O)cc2)cc1 (stereo not given) | 6.4 | i | i | i | i | i
CC1=C(C(=O)Nc2cccc(C(F)(F)F)c2)C(c2cccs2)C2=C(CCCC2=O)N1 (stereo not given) | 6.5 | i | i | i | i | i
CCCCOC(=O)Nc1nnc(C(C)C)s1 | i | i | i | i | nt | nt
CCCOc1ccc(N2C(=O)CC(NCc3ccc4[nH]c(C)cc4c3)C2=O)cc1 (stereo not given) | i | i | i | i | nt | nt
COc1ccc(NC(=O)C(=O)NCc2ccncc2)cc1 | 5.1 | i | i | i | i | i
O=C(CCCn1c(=O)c2cccn2c2ccccc21)NC1CCN(Cc2ccccc2)CC1 | i | i | i | i | nt | nt
C=CCOc1ccc(/C=C2\C(=O)NC(=O)N(C)C2=O)cc1Br | 5.7 | i | i | i | i | i
CC(=O)c1cn(CC(=O)Nc2ccccc2)c2ccccc12 | i | i | i | i | nt | nt
Fc1ccccc1C1C=C(c2ccc(Br)cc2)Nc2nc3ccccc3n21 (stereo not given) | i | i | i | i | nt | nt
CN(C)CCCN1c2ccccc2CCc2ccc(Cl)cc21 | 10.5! | i | i | i | i | i
O=c1c2ccccc2nc(SCc2c(F)cccc2Cl)n1C1CC1 | 5.1 | i | i | i | i | i
CNc1nc(Nc2ccc(OC(F)(F)F)cc2)nc(N2CCN(C34CC5CC(CC(C5)C3)C4)CC2)n1 | i | i | i | i | nt | nt
Clc1ccc(N2CCN(Cc3ccco3)CC2)cc1 | 5.0 | i | i | i | i | i
SMILES | GPR151 ag | FBW7 act | TEAD-YAP block | MITF inh | GPR151 conf act | GPR119 counter
COC(=O)C1=C(C)NC(=S)NC1c1ccccc1OC (stereo not given) | 5.6 | i | i | i | i | i
CCn1c(=NC(=O)CN2C(=O)c3ccccc3C2=O)sc2cccc(F)c21 | i | i | i | i | nt | nt
CCN(CC)c1nc(N)nc(Nc2nccc3ccccc23)n1 | i | i | i | i | nt | nt
OCc1nc2ccc(Cc3ccc4nc(CO)[nH]c4c3)cc2[nH]1 | i | i | i | i | nt | nt
O=C(CSc1nc2ccccc2o1)Nc1ccccc1C(F)(F)F | 5.2 | i | i | i | i | i
CC(C)OC(=O)CC(NC(=O)OC(C)(C)C)c1ccccc1 (stereo not given) | 8.1 | i | nt | i | i | i
CCC(CC)NC(=O)c1cc([N+](=O)[O-])ccc1N1CCOCC1 | i | i | i | i | nt | nt
COc1cc(C)ccc1OCc1cc(C(=O)N2CCSCC2)no1 | 6.0 | i | i | i | i | i
Cn1ccnc1N1CCN(C(=O)c2cccc(F)c2)CC1 | 5.1 | i | i | i | i | i
Nc1c(C(=O)Nc2ccc3c(c2)OCCO3)sc2nc(-c3cccs3)ccc12 | 6.3 | i | i | i | i | i
